Screening data as filed in PubChem.
Many of the other results were omitted from the sample, so hits are more common in it than they were.
AmpC no deterg = inhibitors of E. coli AmpC beta-lactamase without detergent | AmpC nitrocefin hydrolysis, absorbance 480 nm, 0.0001% Triton | hit rate 0.52% among 330,000 | Potency, µM (series often up to 57.1 µM), for inactives: at the highest dose activity change, negative = inhibition, hits mostly inhibitors | AID 485341;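 further: potency means the concentration at half of the fitted maximal effect; plate controls were no compound for no effect and no enzyme for full effect; nearly all actives have a fitted effect of over 20% in size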
Target sequence (P00811 whole entry, looked up): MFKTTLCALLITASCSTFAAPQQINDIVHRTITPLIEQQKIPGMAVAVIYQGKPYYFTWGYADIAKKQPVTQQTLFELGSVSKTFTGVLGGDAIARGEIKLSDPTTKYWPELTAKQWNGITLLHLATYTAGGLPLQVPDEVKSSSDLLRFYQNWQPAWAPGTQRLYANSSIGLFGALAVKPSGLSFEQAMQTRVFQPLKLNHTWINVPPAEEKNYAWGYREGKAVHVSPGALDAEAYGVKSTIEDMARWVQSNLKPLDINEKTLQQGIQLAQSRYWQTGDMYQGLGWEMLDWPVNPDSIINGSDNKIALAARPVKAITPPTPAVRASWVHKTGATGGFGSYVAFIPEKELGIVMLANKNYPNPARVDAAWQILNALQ
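20 mM phosphate pH 7.0 + 0.01% (detergent screen) or 0.0001% Triton X-100; 5.3 nM AmpC reagent; cpd preinc 15 min RT; nitrocefin (800 uM stock) to start; A480 q20 s × 4 min; Activity was normalised to no-enzyme and no-compound control wells.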
Shiga toxin inh = inhibitors of Shiga toxin in Vero cells. Vero cells, Shiga toxin protein synthesis inhibition reporter. inhibition, % at 38.7 µM. hit rate 9.2% among 290,000; in the data active means inhibition mostly above about 28%, no sharp cut-off; inactive means mostly below about 43%; further: 0% is about no effect
SARS PLpro yeast = blocks SARS-CoV papain-like protease in a yeast assay; S. cerevisiae expressing SARS-CoV PLpro, growth rescue; Potency, µM (doses to about 32.9 µM), without a hit: top-dose activity, positive = growth rescue, usual class: activators; hit rate 0.19% among 330,000; AID 485353; calls by dose curve; further: potency means the concentration at half of the fitted maximal effect; 0% is about no effect; nearly all actives have a fitted effect of over 55% in size
Cycloheximide cs = counter-screen hit for Shiga toxin inhibitors, cycloheximide | cell reporter, cycloheximide protein synthesis inhibition counterscreen | max response, % | hit rate 12% among 300,000; in the data active means max response mostly above about 13%, no sharp cut-off; inactive means mostly below about 14%; further: read at 38.3 µM for the half of the compounds with a filed dose; 0% is about no effect
AMA1 RON2 block = AMA1-RON2 (P. falciparum) interaction inhibition; Potency, µM (titrated, usually from 58.2 µM), without a hit: top-dose activity change, negative = inhibition, hits mostly inhibitors; AlphaScreen AMA1-biotinylated RON2 peptide binding; AID 720542; hit rate 0.2% among 360,000;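 further: potency means the concentration at half of the fitted maximal effect; 0% = vehicle wells and -100% = peptide control; nearly all actives have a fitted effect of over 45% in size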
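AMA1 (3D7) with his tag at 25 nM final met compounds first, then biotinylated RON2 peptide at 25 nM; detection used donor plus acceptor beads, 10 µg/mL apiece, read by AlphaScreen after 30 min at room temperature.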
AmpC detergent = inhibitors of E. coli AmpC beta-lactamase with detergent | AmpC hydrolysis of nitrocefin, absorbance 480 nm, 0.01% Triton | Potency, µM (top dose mostly 114 µM), without a hit: at the top dose activity change, negative = inhibition, actives largely listed as inhibitors | hit rate 0.041% among 370,000;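 further: potency means the concentration at half of the fitted maximal effect; 0% = no-compound wells and -100% = no-enzyme wells; nearly all actives have a fitted effect of over 25% in size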
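AmpC (5.3 nM in the dispensed reagent) in 20 mM phosphate pH 7.0 with 0.01% (detergent screen) or 0.0001% Triton X-100 was preincubated with compounds for 15 min at room temperature. Nitrocefin was then added from an 800 uM solution, and hydrolysis was followed at 480 nm.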
* = called active by the depositor; u = inconclusive; x = not tested or not shown; + = active, no number; [ ] = another dose, or the depositor's remark. Unless noted, the call rests on the fitted dose curve; in most records, active means well fitted curve in the direction sought with a large enough effect; inconclusive means small, poorly fitted or top-dose-only effect, or another doubt; inactive means no such curve, though single readings can be large; an effect the other way counts as inactive or inconclusive.

SMILES	AmpC no deterg	Shiga toxin inh	SARS PLpro yeast	Cycloheximide cs	AMA1 RON2 block	AmpC detergent
COC(=O)c1sc(-c2ccc(C(C)(C)C)cc2)cc1NC(=O)CCC(=O)O	150.1%	64.4*	-12.2%	27.4*	-4.1%	3.9%
CNC(=O)c1c(NC(=O)/C=C/c2ccccc2)sc2c1CCC2	x	x	x	x	x	7.4%
CC(=O)Nc1ccc2c(c1)ncn2-c1ccc(C)cc1	-1.2%	98.6*	0.0%	42.1*	8.8%	-6.7%
COC(=O)c1ccc(OCC(O)CN2C(=O)c3ccccc3C2=O)cc1 (centres undefined)	-0.5%	16.1	-0.2%	6.2	5.6%	-3.5%
Cc1cc(C)nc(SSc2nc(C)cc(C)n2)n1	u	-8.0	-20.5%	-2.6	13.3%	79.4µM*
COc1ccccc1NC(=O)C1C2CCCCC21 (centres undefined)	-24.7%	37.7	4.8%	1.1	-3.0%	-9.9%
O=Cc1cccc(OC(=O)/C=C/c2ccco2)c1	-26.8%	80.4*	3.1%	51.7*	-24.6%	u
COCCn1c(C)cc(C(=O)COC(=O)c2[nH]c(C)c(C(C)=O)c2C)c1C	79.8%	x	2.3%	x	-3.3%[11.6 µM]	2.3%
COc1ccc(NS(=O)(=O)c2cccc(-c3n[nH]c(=S)n3Cc3ccccc3)c2)cc1	12.6µM*	-8.9	9.3%	5.4	97.9%	u
O=C(c1cc(-c2ccc(Cl)cc2)on1)N1CCCCCC1	-15.1%	109.4*	-2.5%	26.8*	11.1%	7.6%
NC(=O)CN1CCN(c2nc(-c3ccc(F)cc3)cs2)CC1	84.1%	15.6	-8.8%	2.3	0.0%	-5.8%
COc1ccc(CCC(=O)Nc2cnc3ccccc3c2)cc1	-22.6%	79.5*	6.5%	32.4*	5.4%	7.2%
COc1ccc(S(=O)(=O)N2CCCC2CNC(=O)C(=O)NCc2ccc(C)cc2)cc1 (centres undefined)	-6.5%	x	-0.8%	x	18.2%	-7.7%
CCOc1ccccc1NC(=O)CCCc1nc2ccccc2c(=O)[nH]1	-9.4%	-6.2	-0.2%	5.8	-7.8%	0.5%
CCc1cccc(CC)c1NC(=O)CN1CCN(c2ccccc2)CC1	69.3%	-27.6	7.08µM*	-5.2	-28.6%	u
CC(NC(=O)Nc1ccc(Cl)cc1)C1CCCO1 (centres undefined)	-25.0%	20.0*	0.9%	8.1	2.1%	4.2%
CC1(C)Oc2ccc(NC(=O)c3ccco3)cc2O1	-31.1%	90.8*	-14.2%	31.6*	8.0%	u
CCN1CCN(S(=O)(=O)c2ccc(Cl)c(C(=O)NC3CCCCC3)c2)CC1	-17.4%	x	4.0%	x	-1.1%	0.0%
CC(=O)N1c2ccccc2C(=O)C1N(C)c1ccc(C)cc1 (centres undefined)	2.5%	44.6*	-2.5%	32.8*	-6.3%	-6.0%
O=C1CCn2c1c(O)c1ccccc1c2=O	x	x	x	x	-9.5%	x
O=C(Nc1nc2ccccc2s1)C1=NN(c2ccccc2)C(=O)CC1	-28.4%	+	6.3%	20.2*	89.5%	-10.8%
c1ccc2nc(-c3ccc(N4CCOCC4)cc3)ccc2c1	-7.3%	67.2*	-6.2%	32.5*	14.5%	-14.6%
CC(/C=N/NC(=O)Cc1cccs1)=C\c1ccccc1	-27.3%	42.0*	-14.0%	60.3*	-4.3%[11.6 µM]	2.5%
CC(C)(C)C(=O)NNC(=O)c1cc(C(C)(C)C)nn1Cc1ccccc1	13.0%	-5.2	-0.6%	-2.8	-0.8%	-1.6%
Cc1ccc(N=Nc2ccc(N)cc2C)c(S(N)(=O)=O)c1	-43.7%	93.9*	-1.3%	65.0*	-6.7%	-0.6%
SMILES	AmpC no deterg	Shiga toxin inh	SARS PLpro yeast	Cycloheximide cs	AMA1 RON2 block	AmpC detergent
Nn1c(-c2ccccn2)nnc1-c1ccccn1	-16.1%	57.5*	-10.6%	32.1*	-9.7%	u
O=c1cc[nH]c(=O)[nH]1	-3.3%	x	x	x	2.4%	4.2%
CC1=C(C(=O)Nc2ccccn2)C(c2ccccc2)n2ncnc2N1 (centres undefined)	-10.9%	11.2	2.8%	15.1*	2.3%	2.3%
N#CNC(=Nc1ccc(F)cc1)SCc1ccccc1	-16.7%	1.2	8.3%	-1.4	-1.0%	-7.7%
Cc1ccnc(N2C(=O)c3ccccc3C2Nc2cccc(C)c2C)c1 (centres undefined)	-20.5%	28.4*	-8.5%	14.7*	-7.2%	u
CCN(CC)C(=O)CCCSc1nnc(Nc2ccccc2F)s1	-2.6%	85.3*	-0.3%	44.5*	-14.1%	5.8%
Cc1cc(/C=C2\C(=O)NC(=O)N(c3ccccc3)C2=O)c(C)n1-c1ccc(C(=O)O)c(Cl)c1	-38.6%	-1.6	8.4%	0.9	1.6%	u
